Experimental findings from article PMC4336329 (PLoS ONE, 2015) are described below.

The whole screen tested about 310,000 compounds, of which about 14,000 (4.5%) showed an effect of 50% or more. Effects have a minus sign here. What follows is part of a selection rich in strong results, with near analogues and random picks from the rest.
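Further: peak tail current of the secondary pulse compared with the same well before compound.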

Chain of human ether-à-go-go-related gene (hERG) potassium channel (Q12809 whole entry, looked up): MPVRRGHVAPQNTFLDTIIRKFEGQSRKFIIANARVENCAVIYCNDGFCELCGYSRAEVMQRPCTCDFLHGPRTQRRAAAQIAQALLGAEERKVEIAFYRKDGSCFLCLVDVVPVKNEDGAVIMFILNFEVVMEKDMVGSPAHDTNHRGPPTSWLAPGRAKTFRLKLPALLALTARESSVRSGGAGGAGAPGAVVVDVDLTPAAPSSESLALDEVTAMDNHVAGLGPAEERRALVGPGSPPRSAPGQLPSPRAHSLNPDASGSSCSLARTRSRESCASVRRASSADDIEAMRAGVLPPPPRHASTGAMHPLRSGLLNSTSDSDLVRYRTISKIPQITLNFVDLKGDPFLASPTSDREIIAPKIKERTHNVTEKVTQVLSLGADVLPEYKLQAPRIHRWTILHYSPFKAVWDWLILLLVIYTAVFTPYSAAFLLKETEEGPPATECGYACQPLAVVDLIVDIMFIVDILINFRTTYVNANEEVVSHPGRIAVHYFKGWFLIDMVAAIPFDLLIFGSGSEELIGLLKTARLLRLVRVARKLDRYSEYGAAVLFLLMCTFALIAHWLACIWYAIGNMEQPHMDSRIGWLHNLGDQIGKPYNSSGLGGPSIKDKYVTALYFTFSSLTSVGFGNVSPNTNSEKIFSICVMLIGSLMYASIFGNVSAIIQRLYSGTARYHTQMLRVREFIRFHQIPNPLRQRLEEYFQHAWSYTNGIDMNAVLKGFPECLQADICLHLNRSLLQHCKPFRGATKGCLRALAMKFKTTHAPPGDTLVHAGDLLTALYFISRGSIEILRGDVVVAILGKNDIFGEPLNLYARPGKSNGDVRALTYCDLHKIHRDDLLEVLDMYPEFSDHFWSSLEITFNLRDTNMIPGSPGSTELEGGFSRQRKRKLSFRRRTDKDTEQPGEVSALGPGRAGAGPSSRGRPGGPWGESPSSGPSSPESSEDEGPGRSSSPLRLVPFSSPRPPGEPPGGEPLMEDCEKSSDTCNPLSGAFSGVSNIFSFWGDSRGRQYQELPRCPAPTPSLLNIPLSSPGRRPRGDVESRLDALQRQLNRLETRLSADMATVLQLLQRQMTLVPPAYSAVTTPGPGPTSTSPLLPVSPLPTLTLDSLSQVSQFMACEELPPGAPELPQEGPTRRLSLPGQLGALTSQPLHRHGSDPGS

This assay addresses human ether-à-go-go-related gene (hERG) potassium channel (human, UniProt Q12809). Briefly: primary screen, population patch clamp on CHO cells stably expressing hERG; higher = less effect of the substance.
For `O=C(O)C1Cn2c(nc3c(c2=O)C2(CCCC2)Cc2ccccc2-3)S1` (centres unmarked), the “hERG current change (%, negative = inhibition) at 10uM” value is listed as 17.3%. As to `CCOC(=O)Cc1nnc(NC(=O)CSc2ccccc2)s1`, the “hERG current change (%, negative = inhibition) at 10uM” value is 7.53%. `COc1ccc(-n2cnnc2SC(C)C(=O)Nc2cccc([N+](=O)[O-])c2)cc1` (centres unmarked): the “hERG current change (%, negative = inhibition) at 10uM” value is recorded as -59.3%. For `CCN(c1cccc(C)c1)S(=O)(=O)c1nnc(NC(=O)c2ccco2)s1`, the “hERG current change (%, negative = inhibition) at 10uM” value was determined as 3.8%. Next, `CCCCCNC(=O)Cc1ccc(OC)cc1`: 1.41%; `CCCNC(=O)C1CCN(S(=O)(=O)c2cccs2)CC1`: 28.1%. Consider `CCOc1ccc(NC(=O)Cn2cc(C(=O)CC)c3ccccc32)cc1`, for which the “hERG current change (%, negative = inhibition) at 10uM” value is on record as 14.7%.

As to `CC(=O)N1CCN(C(=O)c2cc(-c3cccc4ccccc34)nc3ccccc23)CC1`, the “hERG current change (%, negative = inhibition) at 10uM” value is -28.9%. Turning to `CN1CCN(c2nc3c(c(=O)[nH]c(=O)n3C)n2Cc2ccc([N+](=O)[O-])cc2)CC1`, the “hERG current change (%, negative = inhibition) at 10uM” value is listed as -59%. For `Br.CC1(C)OC(c2ccccc2)=C/C(=C/C=Nc2ccccc2)O1`, the “hERG current change (%, negative = inhibition) at 10uM” value was determined as -12.9%.

As to `CCOc1nc(Nc2ccc(OC)c(Cl)c2)nc(N2CCN(c3ccc(OC)cc3)CC2)n1`, the “hERG current change (%, negative = inhibition) at 10uM” value is 14.9%. Next, `CC(C)(C)c1ccc(C(=O)N2CCC(=O)N(C(CO)Cc3ccccc3)CC2)cc1` (centres unmarked): -16.7%; `O=C(c1cccc(Br)c1)N1CCN(C2=NS(=O)(=O)c3ccccc32)CC1`: -65.8%; `COc1cc(NC(=O)c2cc([N+](=O)[O-])ccc2NC(=O)CNC2CCCCC2C)cc(OC)c1` (centres unmarked): 20.3%. Next, `CC1Cc2ccccc2N1C(=O)COC(=O)CNC(=O)c1ccc(Br)o1` (centres unmarked): -60.2%.

As for `O=C(N/N=C/c1cc([N+](=O)[O-])cc([N+](=O)[O-])c1O)C(O)(c1ccccc1)c1ccccc1`, the “hERG current change (%, negative = inhibition) at 10uM” value is recorded as -4.37%. Regarding `CCOC(=O)C(Cc1ccccc1)(NC(C)=O)C(=O)OCC`, the “hERG current change (%, negative = inhibition) at 10uM” value is 7.61%. In the case of `CCN(CC)CCNc1nc(-c2ccc(OC(F)F)cc2)c(C)s1`, the “hERG current change (%, negative = inhibition) at 10uM” value was -77.8%. In the case of `COc1ccc(-n2nnnc2SCC(=O)Nc2nc3c(s2)CCCC3)cc1`, the “hERG current change (%, negative = inhibition) at 10uM” value was 9.26%.

On to `CCOc1ccc(-c2n[nH]c(C)c2Oc2ccc(OC)cc2)c(O)c1`, for which the “hERG current change (%, negative = inhibition) at 10uM” value is -6.31%. On to `CC(C)C(=O)N1CCN(c2ccccc2NC(=S)NC(=O)Cc2ccccc2)CC1`, for which the “hERG current change (%, negative = inhibition) at 10uM” value is -4.92%. As to `COc1ccc(F)c(-c2nc(CN3CCN(C(=O)c4ccco4)CC3)c(C)o2)c1`, the “hERG current change (%, negative = inhibition) at 10uM” value is listed as -35.9%. As to `CN(CC(=O)Nc1ccccc1Br)C(=O)c1cc(S(=O)(=O)N(C)C)ccc1N1CCCC1`, the “hERG current change (%, negative = inhibition) at 10uM” value is listed as -8.64%.
